Among all 1,900 compounds or so, about 15 (0.8%) were called active. Not all results are given here. Unmarked numbers belong to inactive results. Cut-off read from the data, not from the text of the source: active = luminescence above about 3900; inactive = the rest.
molecular target: D(1A) dopamine receptor (Homo sapiens) (UniProt P21728); experiment: intrinsic activation of D1 CRE reporter – cell-based, HEK293 D1, CRE-luciferase, secondary assay 1, mechanism study for D1 allosteric modulator project, confirmation (AID 646); settings: no dopamine, at 10 µM, hits give high values
Sequence (P21728 whole entry, looked up): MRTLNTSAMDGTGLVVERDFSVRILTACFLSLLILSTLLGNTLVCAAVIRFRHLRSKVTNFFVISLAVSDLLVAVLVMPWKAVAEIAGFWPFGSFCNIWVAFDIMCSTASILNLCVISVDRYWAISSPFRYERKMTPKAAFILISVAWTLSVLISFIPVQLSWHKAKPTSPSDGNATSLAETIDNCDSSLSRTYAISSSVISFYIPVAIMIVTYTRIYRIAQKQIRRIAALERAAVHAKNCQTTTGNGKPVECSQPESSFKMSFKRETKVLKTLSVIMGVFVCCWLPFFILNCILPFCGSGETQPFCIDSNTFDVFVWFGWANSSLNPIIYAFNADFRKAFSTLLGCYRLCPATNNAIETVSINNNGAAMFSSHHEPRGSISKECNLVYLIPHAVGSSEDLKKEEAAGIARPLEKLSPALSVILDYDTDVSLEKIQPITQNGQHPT

SMILES | luminescence
CCOc1cc(-c2noc(CCC(=O)N3CCOCC3)n2)ccc1OC | 1180
COC(=O)[C@H](C(C)C)n1c(C)c(C(C)=O)c(C(C)=O)c1C | 1540
N#Cc1nc(Cc2ccccc2)oc1NCCc1ccccc1 | 1730
Cc1cc(C)c2c(n1)nn1c(-n3ccnc3)cc(C)nc21 | 1660
CC1CCN(c2oc(-c3ccccc3F)nc2C#N)CC1 | 1620
Cc1ccc(C2CC(c3cccc(Br)c3)n3nc(N)nc3N2)cc1 (stereo unspecified) | 1420
COc1cc(NC(=O)N2CCOCC2)cc(OC)c1 | 1580
COc1ccc(NC(=O)C2CCCN(S(=O)(=O)c3cccc4cccnc34)C2)cc1OC (stereo unspecified) | 1590
CCCc1nc(-c2ccccc2O)n(-c2ccccc2)n1 | 1710
COc1ccc(-c2nn3c(-c4ccccc4)nnc3s2)cc1OC | 1800
O=C(NCc1ccco1)c1cnn2c(C(F)(F)F)cc(-c3ccco3)nc12 | 1560
Cc1nn(-c2ccccc2)c2c1C(=O)NC(=O)C(C)(C)C2 | 1740
COc1ccc(-c2nnc(SCC(=O)NC3CCCCC3)o2)cc1OC | 1800
c1coc(-c2nc3nc4ccccc4n3nc2-c2ccco2)c1 | 1610
CC1(C)Cc2ccccc2-c2nc(CN3CCOCC3)[nH]c(=O)c21 | 1890
CCCCSc1nc2c(c(=O)n1CC)SC(C)C2 (stereo unspecified) | 1490
CCOC(=O)c1c(NC(=O)CSc2nnc(Cc3csc(N)n3)n2C)sc(C)c1C | 1680
C#CCNc1nc(C(C)C)nc2c1nnn2Cc1ccccc1F | 1600
C/C(=C\C(=O)c1ccccc1)Nc1cccc(O)c1 | 1340
O=S(=O)(c1cccs1)N1CCc2ccccc2C1 | 1530
COc1ccc(CCNC(=O)CCn2c(=O)oc3ccccc32)cc1OC | 1540
COc1ccc(CCN(C)C(=O)C2CCCN(Cc3ccc(OC)c(OC)c3)C2)cc1OC (stereo unspecified) | 1520
O=C(C1CCC1)N1CCc2cc(S(=O)(=O)NCc3cccnc3)ccc21 | 1680

SMILES | luminescence
CCOC(=O)c1c(NC(=O)CSc2nnc(CN3CCOCC3)n2C)sc2c1CCCC2 | 1870
CCSc1ncnc2c(C#N)c3n(c12)CCCCC3 | 1840
N#Cc1nc(N)nc(N(c2ccccc2)c2ccccc2)n1 | 1620
COc1ncnc2c1N=C1CC(C)(C)CC(N)=C1S2 | 1620
N#CCCN1CCN(S(=O)(=O)c2ccc(S(=O)(=O)NC3CCCCC3)cc2)CC1 | 1130
c1ccc(COc2nsnc2N2CCOCC2)cc1 | 1550
CCc1cc(=O)oc2cc(OCC(=O)N3CCCc4ccccc43)ccc12 | 1680
Cn1c(/C(C#N)=C2/CCCCCN2)nc2ccccc21 | 1800
COc1ccc(Nc2oc(-c3ccccc3Cl)nc2C#N)cc1 | 1750
CCOc1cc(C(=O)N2CCc3cc(OC)c(OC)cc3C2)ccc1OC(F)F | 2710
CCOc1ccc(Nc2oc(Cc3ccccc3)nc2C#N)cc1 | 1910
CCOc1ccccc1C1CC(c2ccccc2)Nc2nc(N)nn21 (stereo unspecified) | 1700
Cc1cc(C(F)(F)F)nn1-c1nc(-c2ccco2)cc(C(F)(F)F)n1 | 1710
c1ccc(-c2nnc3n2NC(c2ccc4c(c2)OCO4)S3)cc1 (stereo unspecified) | 1610
CCOC(=O)c1cc2n(c1C)-c1ccccc1C2=O | 1720
CCSc1nc(C)nc2c1oc1ccccc12 | 1590
CCCc1nc(N)nc2c1C(=O)CC(C)(C)C2 | 1560
CCOc1ccc(Cn2c(SCCCCC#N)nc3c2c(=O)n(C)c(=O)n3C)cc1OCC | 1460
CC1CCN(c2nc3c(c(=O)[nH]c(=O)n3C)n2CCCc2ccccc2)CC1 | 1410
Cc1ccc(-c2nn(-c3ccccc3)cc2CN(Cc2ccccc2)C(=O)CCC(=O)O)o1 | 1420
CC(C)n1c(C(O)c2ccccc2)nc2ccccc21 (stereo unspecified) | 1600
CCCn1c(=O)c2[nH]c(C3CCCC3)nc2n(CCC)c1=O | 1560
Nc1ccc(S(=O)(=O)NC(=O)c2ccccc2)cc1 | 1560

SMILES | luminescence
O=c1cc(-c2ccccc2)nc(N2CCCCC2)[nH]1 | 1600
COC(=O)c1ccccc1NC(=O)C1CCN(S(=O)(=O)c2cc(OC)ccc2OC)CC1 | 1480
Cn1c(=O)c2cn(-c3cccc4ccccc34)cc2n(C)c1=O | 1650
COc1ccc(-n2c(Cc3cccn3C)nnc2SCC(=O)Nc2cc(C)cc(C)c2)cc1 | 1500
COc1ccc(CCNC(=O)c2cc3sccc3n2C)cc1OC | 1640
COc1ccc(-c2nnn(Cc3nc(N)nc(N4CCCCC4)n3)n2)cc1 | 1520
CN1CCN(CC(O)COCc2ccc3c(c2)OCO3)CC1 (stereo unspecified) | 1670
COc1ncnc2sc3c(c12)CCCC3 | 1600
CC(C)C1C2=C(CC(C)(C)CC2=O)ON1c1ccccc1 (stereo unspecified) | 1810
COC(=O)C(C)C1Sc2ccccc2NC1=O (stereo unspecified) | 1730
N#Cc1c(N)sc2c1CCN(C(=O)OCc1ccccc1)C2 | 1760
CC(=O)OC(C)C[N+](C)(C)C (stereo unspecified) | 1390
O=C(CSc1nnc2scc(-c3ccc(F)cc3)n12)NCc1ccco1 | 1730
COc1ccc(CCNc2ncnc3nc[nH]c23)cc1OC | 1540
CCOc1ccc2[nH]c(=O)c(C(c3nnnn3CCOC)N3CCOCC3)cc2c1 (stereo unspecified) | 1550
N#CCSc1nc2ccccc2c(=O)n1-c1ccccc1 | 1780
COC(=O)C1=C(C)NC2=C(C(=O)c3ccccc32)C1c1ccc(-c2ccc(C(=O)O)cc2)o1 (stereo unspecified) | 1810
CCn1cc(C(=O)NCC2COc3ccccc3O2)c2cc(OC)c(OC)cc2c1=O (stereo unspecified) | 1710
C/C(Cl)=C\Cn1c(Nc2cccc(C)c2)nc2c1c(=O)n(C)c(=O)n2C | 1690
CN(C)c1nc(N)nc(CSc2nnnn2-c2cccc3ccccc23)n1 | 792
CCn1nc(C(=O)OCC(=O)N2c3ccccc3CC2C)c2ccccc2c1=O (stereo unspecified) | 1520
CCC(=O)NC(=Nc1nc2ccccc2s1)NC(=O)CC | 1420
CCOC(=O)c1cc(C)sc1NC(=O)C1CCC1 | 2190

SMILES | luminescence
COc1nc(NCc2ccc(Cl)cc2)nc(OC)n1 | 1580
COc1ccc(-c2nnco2)cc1OC | 1540
CCOc1ccc2c(c1)cc(CN(C(=O)CC)C1CCCCC1)c1nnnn12 | 1650
CCn1c(=N)c(S(=O)(=O)c2ccc(F)cc2)cc2c(=O)n3ccccc3nc21 | 1820
Cn1c(=O)c2[nH]c(NCC3CCCO3)nc2n(-c2ccccc2)c1=O (stereo unspecified) | 1520
O=C(NCc1ccccn1)c1ccc2nc(-c3ccco3)c(-c3ccco3)nc2c1 | 2040
CCn1ncc(C2=NOC(C(=O)Nc3ccccc3C(=O)OC)C2)c1C (stereo unspecified) | 1280
COc1ccc(S(=O)(=O)N(C)CC(=O)Nc2ccc3c(c2)OCCO3)cc1OC | 1540
CCOc1ccc(-c2nnn(CC(=O)N3CCN(c4ccc(OC)cc4)CC3)n2)cc1OCC | 1540
CCCS(=O)(=O)N1CCC(C(=O)NCCc2ccc(OC)c(OC)c2)CC1 | 1810
Cc1ccc(C2CC(c3cccc(C)c3)n3nc(N)nc3N2)cc1 (stereo unspecified) | 1850
CCCn1c(=NC(C)=O)c(C(=O)OCC)cc2c(=O)n3ccccc3nc21 | 1630
COc1ccc(S(=O)(=O)Nc2ccc(S(=O)(=O)N3CCCCC3)cc2)cc1OC | 1540
CCOC(=O)/C=c1\s/c(=C\c2ccccc2OC)c(=O)n1CC(=O)N1CCOCC1 | 1600
FC(F)(F)c1cc(-c2ccco2)nc(N2CCOCC2)n1 | 1540
Cc1ccc(S(=O)(=O)c2c(N)n(C)c3nc4ccccc4nc23)cc1 | 1580
CC(=O)c1ccc(Oc2cc(C)nc(-n3nc(C)cc3C)n2)cc1 | 1560
CCCCc1c(O)nc2n(c1=O)CCS2 | 1610
CCNc1nc(NCC)nc(N(C)n2cnnc2)n1 | 1760
CCCSc1nc2c(c(=O)[nH]c(=O)n2C)n1CCc1ccccc1 | 1480
CCOc1cccc(-n2nnnc2-c2ccc(OC)cc2)c1 | 1540
COc1ccc(Nc2cc(C)nc(-n3nc(C)cc3C)n2)cc1 | 1750

Reference: PubChem BioAssay AID646 (Vanderbilt High Throughput Screening Facility, 2007)
